Whole data set: some 33,000 sequences, median “E-score (-0.5 to 0.5)” near -0.0034, cut for the highest 2% near 0.25. For the sample, the highest values were picked, then their nearest neighbours and some sequences at random.
What follows are sequences tested against T1, Yap3 (UniProt P38749) (assay: PBM E-score (8-mer binding enrichment) (E-score (-0.5 to 0.5)); higher = stronger / more preferred TF binding). Details: protein concentration: 100 nM; construct: GST-full length.
T1 sequence: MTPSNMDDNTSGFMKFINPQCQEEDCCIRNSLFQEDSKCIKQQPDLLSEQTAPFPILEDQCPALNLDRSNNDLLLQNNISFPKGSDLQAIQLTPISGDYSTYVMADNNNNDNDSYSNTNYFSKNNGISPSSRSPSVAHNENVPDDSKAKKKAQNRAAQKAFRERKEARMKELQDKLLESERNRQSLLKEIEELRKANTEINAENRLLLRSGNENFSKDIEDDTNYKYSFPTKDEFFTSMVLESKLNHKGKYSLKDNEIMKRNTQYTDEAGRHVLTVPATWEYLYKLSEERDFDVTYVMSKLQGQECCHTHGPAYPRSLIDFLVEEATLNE
Description: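 Universal 'all 10-mer' protein binding microarrays (Agilent AMADID 015681) probed with GST-tagged S. cerevisiae TFs (full-length or DBD) made by in vitro transcription/translation (PURExpress), about 100-200 nM. Bound TF was detected with fluorescent anti-GST. Each ungapped 8-mer (which stands for itself and its reverse complement) is scored by the PBM enrichment score (E-score), a modified Wilcoxon-Mann-Whitney statistic from -0.5 to +0.5, computed with the Universal PBM Analysis Suite. Scale: above 0.35 generally sequence-specific binding.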

Row | Sequence | PBM E-score
1 | GCCTATGA | -0.134
2 | ATATTTGA | 0.149
3 | GCCAAGTA | -0.0708
4 | GAGGGGCA | -0.299
5 | CAAATTAA | 0.155
6 | GATGAATA | 0.242
7 | ATTTGTTA | 0.166
8 | CTCCATAA | -0.0865
9 | AGAAAGAA | 0.0357
10 | CCTTCATC | -0.195
11 | AGTAACGA | -0.0656
12 | ATATGATC | 0.294
13 | CTTACGTC | 0.0927
14 | CTACTTCA | -0.0894
15 | CCTCAAAC | 0.0235
16 | CAAATTAC | 0.144
17 | ACCACTCG | 0.0759
18 | ATATTGAC | 0.069
19 | CATTTTAC | 0.332
20 | AAAGGGCG | -0.0936
21 | GCTGTAAC | 0.0596
22 | GATGGGGA | -0.0817
23 | CAAATTTA | 0.203
24 | ACCTAATC | 0.245

Row | Sequence | PBM E-score
25 | CTTATATA | 0.315
26 | ATACAAAA | 0.284
27 | GATTAAGA | 0.193
28 | ATTGTATA | 0.298
29 | ACCAGGTC | -0.0571
30 | GATTAGTA | 0.218
31 | ATTAAATA | 0.268
32 | GATTGGTA | 0.305
33 | GACATTCC | -0.186
34 | GATGACAC | 0.132
35 | CCGTAATA | 0.201
36 | GCTATATA | 0.101
37 | AATGTATG | 0.0768
38 | CAAACTGC | 0.0735
39 | ACTACACA | 0.258
40 | GTTAGTTA | 0.169
41 | TAAAATCA | 0.142
42 | GGATTGCC | -0.116
43 | CGATAACA | 0.097
44 | AGTATAAC | -0.0565
45 | CTCTCTAC | 0.111
46 | AATCGACT | -0.0232
47 | ATCACGTG | 0.0436
48 | AATGCACG | -0.00779

Row | Sequence | PBM E-score
49 | AATTATGG | 0.238
50 | GACGTAAA | 0.0343
51 | TAAGTATA | 0.275
52 | AGCTCAGG | -0.0122
53 | ATGTAACA | 0.256
54 | AATTAGTG | 0.269
55 | ACGCGGGG | -0.0549
56 | CATATATA | 0.227
57 | GTTATTAA | 0.262
58 | AACAGCAC | 0.0426
59 | GGCCCCCC | -0.461
60 | AAAATCAA | 0.19
61 | CACATTGC | 0.0928
62 | CGAGATAA | 0.29
63 | CATAATAA | 0.105
64 | ACAGAGAT | 0.0805
65 | GGCTTCCC | -0.127
66 | ATAACACG | 0.137
67 | ATGAATGA | 0.106
68 | CAACGGAA | 0.15
69 | GCTCTCCA | -0.215
70 | CCGCCAGC | -0.196
71 | AACAGTCG | -0.0471
72 | CGAACAAA | 0.303

Row | Sequence | PBM E-score
73 | TAGTCTCA | -0.034
74 | AAAGGTCG | -0.0514
75 | CTTTGTTC | 0.0752
76 | CTAATGGA | -0.0109
77 | ATTGCAAT | 0.283
78 | ATAATACG | 0.292
79 | CTTTAAGA | 0.0783
80 | AGGTATGG | -0.0324
81 | AATCGACA | 0.258
82 | AGACAAAA | 0.0827
83 | AGAAGGTA | 0.28
84 | TAACGCTA | 0.023
85 | AACAGACG | -0.0301
86 | GTGAAATA | 0.0605
87 | GTTTAAAA | 0.0984
88 | GTCCCGGA | -0.103
89 | ATATGGAG | 0.264
90 | CTCGACGC | 0.0226
91 | CGCGACAA | 0.272
92 | AATTGTTG | 0.0159
93 | CTGCCCAA | -0.122
94 | AAAGAACC | 0.0747
